Hit rate of the full screen: of about 5,500 compounds, about 2,000 (36%) were called active. Roughly 18% stayed inconclusive and do not appear here. No stated cut-off is given here; in the data, active means normalized growth mostly below about 0.91 (no sharp cut-off); inconclusive means no clear call, values can overlap the other calls; inactive means mostly above about 0.92. The list shows a part of the results.
Experiment: chemical genetic growth profiling, strain panel (AID 1159580);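 further: tested at 20 µM; growth read once vehicle control cultures reached saturation at 30 °C; 1 = growth at the plate median or of vehicle wells; lower values mean less growth of the strain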
Settings: growth OD

Measured: normalized growth

COc1ccc2c(c1)O[C@H]1c3ccc(OC)cc3OC[C@@H]21
inactive: S. cerevisiae deletion strains, locus YJR075W, strain HOC1, hits give low values 0.969 | S. cerevisiae deletion strains, locus YKL068W, hits give low values 0.99 | S. cerevisiae deletion strains, locus YKL085W, strain MDH1 (second series), hits give low values 0.98 | S. cerevisiae deletion strains, locus YKL085W, strain MDH1, hits give low values 0.98 | S. cerevisiae deletion strains, locus YKL160W, strain elf1, hits give low values 1.03 | S. cerevisiae deletion strains, locus YKL190W, strain CNB1, hits give low values 1.01 | S. cerevisiae deletion strains, locus YKR001C, strain vps1, hits give low values 0.936 | S. cerevisiae deletion strains, locus YKR026C, strain gcn3, hits give low values 1.02 | S. cerevisiae deletion strains, locus YKR091W, strain srl3, hits give low values 1.03 | S. cerevisiae deletion strains, locus YLL001W, strain dnm1, hits give low values 1.02 | S. cerevisiae deletion strains, locus YLL026W, hits give low values 1.03 | S. cerevisiae deletion strains, locus YLL041C, strain sdh2, hits give low values 1.03 | S. cerevisiae deletion strains, locus YLR027C, strain aat2, hits give low values 1.01 | S. cerevisiae deletion strains, locus YLR039C, strain RIC1, hits give low values 0.767 | S. cerevisiae deletion strains, locus YLR058C, strain SHM2, hits give low values 0.957 | S. cerevisiae deletion strains, locus YLR102C, strain apc9, hits give low values 0.949 | S. cerevisiae deletion strains, locus YLR113W, strain HOG1, hits give low values 1.02 | S. cerevisiae deletion strains, locus YLR221C, strain rsa3, hits give low values 1.02 | S. cerevisiae deletion strains, locus YLR258W, strain gsy2, hits give low values 1.03 | S. cerevisiae deletion strains, locus YLR262C, strain YPT6 (second series), hits give low values 1 | S. cerevisiae deletion strains, locus YLR262C, strain YPT6, hits give low values 0.744 | S. cerevisiae deletion strains, locus YLR268W, strain sec22, hits give low values 0.9 | S. cerevisiae deletion strains, locus YLR320W, strain mms22, hits give low values 1.02 | S. cerevisiae deletion strains, locus YLR330W, strain CHS5, hits give low values 0.975 | S. cerevisiae deletion strains, locus YLR342W, strain FKS1, hits give low values 1.02 | S. cerevisiae deletion strains, locus YLR357W, strain rsc2, hits give low values 0.99 | S. cerevisiae deletion strains, locus YLR370C, strain arc18, hits give low values 1.03 | S. cerevisiae deletion strains, locus YLR371W, strain rom2, hits give low values 0.972 | S. cerevisiae deletion strains, locus YLR384C, strain iki3, hits give low values 1.03 | S. cerevisiae deletion strains, locus YML016C, strain PPZ1, hits give low values 0.985 | S. cerevisiae deletion strains, locus YML120C, strain ndi1, hits give low values 1.02 | S. cerevisiae deletion strains, locus YML124C, strain tub3, hits give low values 0.95 | S. cerevisiae deletion strains, locus YMR058W, strain fet3, hits give low values 1.02 | S. cerevisiae deletion strains, locus YMR078C, strain ctf18, hits give low values 0.915 | S. cerevisiae deletion strains, locus YMR125W, strain sto1, hits give low values 1.02 | S. cerevisiae deletion strains, locus YMR129W, hits give low values 1.03 | S. cerevisiae deletion strains, locus YMR205C, strain PFK2, hits give low values 1.04 | S. cerevisiae deletion strains, locus YMR223W, strain ubp8, hits give low values 0.92 | S. cerevisiae deletion strains, locus YMR231W, strain pep5, hits give low values 1.03 | S. cerevisiae deletion strains, locus YMR307W, strain GAS1, hits give low values 0.927 | S. cerevisiae deletion strains, locus YNL067W, strain RPL9B, hits give low values 0.989 | S. cerevisiae deletion strains, locus YNL071W, strain lat1, hits give low values 1.01 | S. cerevisiae deletion strains, locus YNL153C, strain GIM3, hits give low values 0.953 | S. cerevisiae deletion strains, locus YNL183C, strain NPR1, hits give low values 0.946 | S. cerevisiae deletion strains, locus YNL209W, strain ssb2, hits give low values 1.01 | S. cerevisiae deletion strains, locus YNL233W, strain BNI4, hits give low values 0.953 | S. cerevisiae deletion strains, locus YNL248C, strain rpa49, hits give low values 1.02 | S. cerevisiae deletion strains, locus YNL250W, strain rad50, hits give low values 0.993 | S. cerevisiae deletion strains, locus YNL271C, strain bni1, hits give low values 0.944 | S. cerevisiae deletion strains, locus YNL322C, strain KRE1 (second series), hits give low values 1.04 | S. cerevisiae deletion strains, locus YNR049C, strain mso1, hits give low values 1.02 | S. cerevisiae deletion strains, locus YNR052C, strain pop2, hits give low values 0.963 | S. cerevisiae deletion strains, locus YOL012C, strain htz1 1.39 | S. cerevisiae deletion strains, locus YOR001W, strain rrp6, hits give low values 1.02 | S. cerevisiae deletion strains, locus YOR061W, strain CKA2, hits give low values 0.997 | S. cerevisiae deletion strains, locus YOR069W, strain VPS5, hits give low values 0.982 | S. cerevisiae deletion strains, locus YOR070C, strain gyp1, hits give low values 1.01 | S. cerevisiae deletion strains, locus YOR080W, strain dia2, hits give low values 1.02 | S. cerevisiae deletion strains, locus YOR083W, strain WHI5, hits give low values 1.03 | S. cerevisiae deletion strains, locus YOR106W, strain vam3, hits give low values 1.03 | S. cerevisiae deletion strains, locus YOR136W, strain idh2, hits give low values 0.953 | S. cerevisiae deletion strains, locus YOR144C, strain elg1, hits give low values 0.951 | S. cerevisiae deletion strains, locus YOR231W, strain MKK1, hits give low values 0.979 | S. cerevisiae deletion strains, locus YOR265W, strain rbl2, hits give low values 1.03 | S. cerevisiae deletion strains, locus YOR270C, strain vph1, hits give low values 1.01 | S. cerevisiae deletion strains, locus YOR290C, strain snf2, hits give low values 1.04 | S. cerevisiae deletion strains, locus YOR316C, strain cot1, hits give low values 0.962 | S. cerevisiae deletion strains, locus YPL051W, strain arl3, hits give low values 1.03 | S. cerevisiae deletion strains, locus YPL078C, strain atp4, hits give low values 1.04 | S. cerevisiae deletion strains, locus YPL106C, strain sse1, hits give low values 1.03 | S. cerevisiae deletion strains, locus YPL240C, strain hsp82, hits give low values 1.02 | S. cerevisiae deletion strains, locus YPL241C, strain CIN2, hits give low values 0.982 | S. cerevisiae deletion strains, locus YPL256C, strain CLN2, hits give low values 0.939 | S. cerevisiae deletion strains, locus YPR119W, strain clb2, hits give low values 0.939 | S. cerevisiae deletion strains, locus YPR141C, strain kar3, hits give low values 0.975 | S. cerevisiae strains, strain wild type, hits give low values 1.01
active: S. cerevisiae deletion strains, locus YKL009W, strain mrt4, hits give low values 0.837 | S. cerevisiae deletion strains, locus YLR418C, strain cdc73, hits give low values 0.691 | S. cerevisiae deletion strains, locus YML032C, strain rad52, hits give low values 0.873 | S. cerevisiae deletion strains, locus YNL298W, strain CLA4, hits give low values 0.908 | S. cerevisiae deletion strains, locus YNL307C, strain MCK1, hits give low values 0.475 | S. cerevisiae deletion strains, locus YOL147C, strain pex11, hits give low values 0.886 | S. cerevisiae deletion strains, locus YOR184W, strain ser1, hits give low values 0.685 | S. cerevisiae deletion strains, locus YPR163C, strain tif3, hits give low values 0.677 | S. cerevisiae deletion strains, locus YPR167C, strain met16, hits give low values 0.907 | S. cerevisiae deletion strains, strain wtn01, hits give low values 0.886

Source: PubChem BioAssay AID1159580 (chemical genetic matrix, 2015)
